Tests used:
Test in all cases: log2 ratio of Biotin-Ahx-Ub-VS probe labelling (fragment/DMSO); higher = less target engagement (more negative = stronger competition), active = hit call of the paper (q ≤ 0.05, log2 ratio ≤ -1)
Settings in all cases: compound concentration: 200 uM; treatment time: 3 h
USP42 = target: T1, USP42 (UniProt Q9H9J4)
T1 sequence (whole entry): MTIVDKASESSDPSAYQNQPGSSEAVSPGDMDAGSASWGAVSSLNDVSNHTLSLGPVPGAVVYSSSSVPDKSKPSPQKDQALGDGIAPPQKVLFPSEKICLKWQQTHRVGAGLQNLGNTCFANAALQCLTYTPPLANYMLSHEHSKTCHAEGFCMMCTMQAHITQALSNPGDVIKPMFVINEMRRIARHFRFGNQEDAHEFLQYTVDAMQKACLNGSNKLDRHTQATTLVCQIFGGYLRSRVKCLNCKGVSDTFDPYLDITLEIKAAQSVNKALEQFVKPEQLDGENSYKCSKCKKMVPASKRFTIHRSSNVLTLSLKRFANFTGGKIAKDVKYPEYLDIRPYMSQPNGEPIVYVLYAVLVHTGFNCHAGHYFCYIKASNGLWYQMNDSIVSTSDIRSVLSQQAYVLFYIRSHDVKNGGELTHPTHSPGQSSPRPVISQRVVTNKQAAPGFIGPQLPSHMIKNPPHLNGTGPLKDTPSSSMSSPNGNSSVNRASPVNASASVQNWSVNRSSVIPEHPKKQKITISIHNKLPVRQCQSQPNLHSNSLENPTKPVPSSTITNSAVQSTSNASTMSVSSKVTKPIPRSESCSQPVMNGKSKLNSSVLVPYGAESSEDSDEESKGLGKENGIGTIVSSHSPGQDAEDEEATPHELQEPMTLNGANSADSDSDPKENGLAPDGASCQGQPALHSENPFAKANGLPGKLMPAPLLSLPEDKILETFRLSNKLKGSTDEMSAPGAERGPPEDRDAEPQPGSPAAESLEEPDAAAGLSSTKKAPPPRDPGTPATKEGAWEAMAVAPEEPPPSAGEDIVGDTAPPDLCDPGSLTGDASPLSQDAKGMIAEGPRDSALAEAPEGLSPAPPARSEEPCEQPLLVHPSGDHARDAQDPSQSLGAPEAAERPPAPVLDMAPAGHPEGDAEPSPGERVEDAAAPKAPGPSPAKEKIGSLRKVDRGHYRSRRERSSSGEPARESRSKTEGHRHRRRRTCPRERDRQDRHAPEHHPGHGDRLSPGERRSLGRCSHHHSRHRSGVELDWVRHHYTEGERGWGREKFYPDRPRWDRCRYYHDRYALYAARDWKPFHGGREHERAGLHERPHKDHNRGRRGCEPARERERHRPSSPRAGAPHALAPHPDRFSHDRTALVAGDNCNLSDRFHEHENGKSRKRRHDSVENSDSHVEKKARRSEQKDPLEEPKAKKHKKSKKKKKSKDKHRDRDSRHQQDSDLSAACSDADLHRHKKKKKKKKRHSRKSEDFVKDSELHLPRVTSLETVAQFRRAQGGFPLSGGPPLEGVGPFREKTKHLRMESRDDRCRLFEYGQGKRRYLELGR
How it was run: (§1)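 Using Biotin-Ahx-Ub-VS at 0.5 µM final for 1 h, DUBs were labelled in HEK293T lysate (495 µg per sample) that had first been treated in triplicate with fragment at 200 µM or vehicle for 3 h. NeutrAvidin enrichment, LysC and trypsin digestion and diaPASEF LC-MS/MS followed. Spectronaut label-free quantities were global-median-normalised. Values are average log2 fragment/vehicle ratios by unpaired t-test, using proteins with ≥2 unique peptides.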

USP46 = USP46 (UniProt P62068)
How it was run: as §1

USP47 = target: T2, USP47 (UniProt Q96K76)
T2 sequence (whole entry): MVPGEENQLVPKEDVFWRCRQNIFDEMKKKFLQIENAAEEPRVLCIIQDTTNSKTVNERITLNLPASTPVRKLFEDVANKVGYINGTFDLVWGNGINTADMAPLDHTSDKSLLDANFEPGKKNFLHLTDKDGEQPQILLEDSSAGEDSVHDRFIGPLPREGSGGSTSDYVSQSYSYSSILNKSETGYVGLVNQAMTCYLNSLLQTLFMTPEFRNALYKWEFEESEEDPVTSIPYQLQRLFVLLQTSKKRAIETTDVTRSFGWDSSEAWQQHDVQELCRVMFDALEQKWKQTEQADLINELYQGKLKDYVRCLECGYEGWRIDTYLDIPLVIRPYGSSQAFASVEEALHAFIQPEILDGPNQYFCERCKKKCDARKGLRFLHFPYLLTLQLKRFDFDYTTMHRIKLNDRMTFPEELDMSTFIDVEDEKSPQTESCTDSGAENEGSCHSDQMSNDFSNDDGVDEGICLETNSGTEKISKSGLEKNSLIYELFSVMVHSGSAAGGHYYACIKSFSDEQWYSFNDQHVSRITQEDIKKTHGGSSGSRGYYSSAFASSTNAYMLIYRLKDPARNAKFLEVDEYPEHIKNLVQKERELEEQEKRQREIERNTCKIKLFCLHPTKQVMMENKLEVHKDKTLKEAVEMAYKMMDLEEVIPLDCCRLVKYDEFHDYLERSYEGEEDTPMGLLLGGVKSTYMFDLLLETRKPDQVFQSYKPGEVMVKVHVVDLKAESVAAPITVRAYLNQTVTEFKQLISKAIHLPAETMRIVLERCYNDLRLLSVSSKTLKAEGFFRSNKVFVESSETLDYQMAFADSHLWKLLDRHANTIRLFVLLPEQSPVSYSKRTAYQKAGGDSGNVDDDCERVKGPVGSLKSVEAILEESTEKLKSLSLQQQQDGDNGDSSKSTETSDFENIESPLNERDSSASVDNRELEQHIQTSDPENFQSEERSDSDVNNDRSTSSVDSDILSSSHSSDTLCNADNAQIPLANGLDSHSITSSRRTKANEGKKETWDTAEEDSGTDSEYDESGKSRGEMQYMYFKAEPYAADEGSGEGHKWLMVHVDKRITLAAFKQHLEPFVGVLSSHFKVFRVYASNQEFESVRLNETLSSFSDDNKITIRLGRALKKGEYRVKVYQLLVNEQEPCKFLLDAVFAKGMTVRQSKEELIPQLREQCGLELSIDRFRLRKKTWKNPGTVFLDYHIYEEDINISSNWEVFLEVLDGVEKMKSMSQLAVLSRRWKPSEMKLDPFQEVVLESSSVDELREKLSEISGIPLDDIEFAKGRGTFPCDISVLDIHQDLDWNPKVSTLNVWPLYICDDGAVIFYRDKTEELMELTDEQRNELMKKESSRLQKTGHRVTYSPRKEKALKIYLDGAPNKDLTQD
How it was run: as §1

USP48 = target: T3, USP48 (UniProt Q86UV5)
T3 sequence (whole entry): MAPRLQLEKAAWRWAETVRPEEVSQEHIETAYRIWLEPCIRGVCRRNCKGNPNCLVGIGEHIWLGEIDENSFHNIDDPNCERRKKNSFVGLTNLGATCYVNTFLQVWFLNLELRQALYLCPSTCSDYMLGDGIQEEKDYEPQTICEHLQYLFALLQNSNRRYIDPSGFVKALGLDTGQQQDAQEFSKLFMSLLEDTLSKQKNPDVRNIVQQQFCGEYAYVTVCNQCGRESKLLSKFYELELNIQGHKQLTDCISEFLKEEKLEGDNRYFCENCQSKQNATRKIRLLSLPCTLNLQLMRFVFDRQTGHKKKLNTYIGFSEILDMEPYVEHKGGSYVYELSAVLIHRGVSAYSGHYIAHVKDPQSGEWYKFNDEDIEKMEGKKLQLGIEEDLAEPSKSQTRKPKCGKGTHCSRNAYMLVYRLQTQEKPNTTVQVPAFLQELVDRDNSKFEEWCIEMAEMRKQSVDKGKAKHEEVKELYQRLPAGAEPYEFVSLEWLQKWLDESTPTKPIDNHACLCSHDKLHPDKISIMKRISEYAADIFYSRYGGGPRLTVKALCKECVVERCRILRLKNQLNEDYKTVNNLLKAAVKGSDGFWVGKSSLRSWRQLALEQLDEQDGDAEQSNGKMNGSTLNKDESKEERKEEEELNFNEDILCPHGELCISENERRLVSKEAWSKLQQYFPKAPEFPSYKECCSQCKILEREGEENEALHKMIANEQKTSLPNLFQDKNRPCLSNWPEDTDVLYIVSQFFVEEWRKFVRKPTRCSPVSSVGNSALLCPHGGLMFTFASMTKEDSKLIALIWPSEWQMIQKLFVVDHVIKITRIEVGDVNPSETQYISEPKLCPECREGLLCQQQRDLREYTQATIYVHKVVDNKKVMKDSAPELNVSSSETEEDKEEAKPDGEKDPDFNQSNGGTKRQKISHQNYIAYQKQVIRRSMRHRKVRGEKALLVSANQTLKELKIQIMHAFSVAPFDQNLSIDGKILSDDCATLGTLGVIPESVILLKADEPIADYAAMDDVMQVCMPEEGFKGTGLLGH
How it was run: as §1

USP5 = target: T4, USP5 (UniProt P45974)
T4 sequence (whole entry): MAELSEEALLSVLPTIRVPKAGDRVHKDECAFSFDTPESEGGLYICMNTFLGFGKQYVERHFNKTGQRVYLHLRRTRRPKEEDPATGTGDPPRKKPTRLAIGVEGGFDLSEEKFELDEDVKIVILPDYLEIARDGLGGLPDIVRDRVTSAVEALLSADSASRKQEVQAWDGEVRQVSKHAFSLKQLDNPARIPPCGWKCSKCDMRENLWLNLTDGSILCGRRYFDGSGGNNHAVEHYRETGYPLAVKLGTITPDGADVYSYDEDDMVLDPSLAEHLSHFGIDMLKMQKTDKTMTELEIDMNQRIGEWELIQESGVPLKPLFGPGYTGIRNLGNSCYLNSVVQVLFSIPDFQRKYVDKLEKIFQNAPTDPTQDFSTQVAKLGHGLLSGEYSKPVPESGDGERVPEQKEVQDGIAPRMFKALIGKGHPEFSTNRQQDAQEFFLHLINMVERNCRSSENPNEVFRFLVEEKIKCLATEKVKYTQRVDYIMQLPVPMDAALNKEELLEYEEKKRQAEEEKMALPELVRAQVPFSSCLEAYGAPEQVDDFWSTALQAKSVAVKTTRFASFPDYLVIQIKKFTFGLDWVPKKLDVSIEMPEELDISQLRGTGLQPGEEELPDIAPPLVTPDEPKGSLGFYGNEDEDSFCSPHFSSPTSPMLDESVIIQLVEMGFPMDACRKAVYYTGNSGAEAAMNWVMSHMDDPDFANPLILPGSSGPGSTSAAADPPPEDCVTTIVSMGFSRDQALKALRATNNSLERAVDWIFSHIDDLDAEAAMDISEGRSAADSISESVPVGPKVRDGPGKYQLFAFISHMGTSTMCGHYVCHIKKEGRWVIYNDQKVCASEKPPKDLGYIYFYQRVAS
How it was run: as §1

USP54 = USP54 (UniProt Q70EL1)
How it was run: as §1

USP7 = USP7 (UniProt Q93009)
How it was run: as §1

USP8 = target: T5, USP8 (UniProt P40818)
T5 sequence (whole entry): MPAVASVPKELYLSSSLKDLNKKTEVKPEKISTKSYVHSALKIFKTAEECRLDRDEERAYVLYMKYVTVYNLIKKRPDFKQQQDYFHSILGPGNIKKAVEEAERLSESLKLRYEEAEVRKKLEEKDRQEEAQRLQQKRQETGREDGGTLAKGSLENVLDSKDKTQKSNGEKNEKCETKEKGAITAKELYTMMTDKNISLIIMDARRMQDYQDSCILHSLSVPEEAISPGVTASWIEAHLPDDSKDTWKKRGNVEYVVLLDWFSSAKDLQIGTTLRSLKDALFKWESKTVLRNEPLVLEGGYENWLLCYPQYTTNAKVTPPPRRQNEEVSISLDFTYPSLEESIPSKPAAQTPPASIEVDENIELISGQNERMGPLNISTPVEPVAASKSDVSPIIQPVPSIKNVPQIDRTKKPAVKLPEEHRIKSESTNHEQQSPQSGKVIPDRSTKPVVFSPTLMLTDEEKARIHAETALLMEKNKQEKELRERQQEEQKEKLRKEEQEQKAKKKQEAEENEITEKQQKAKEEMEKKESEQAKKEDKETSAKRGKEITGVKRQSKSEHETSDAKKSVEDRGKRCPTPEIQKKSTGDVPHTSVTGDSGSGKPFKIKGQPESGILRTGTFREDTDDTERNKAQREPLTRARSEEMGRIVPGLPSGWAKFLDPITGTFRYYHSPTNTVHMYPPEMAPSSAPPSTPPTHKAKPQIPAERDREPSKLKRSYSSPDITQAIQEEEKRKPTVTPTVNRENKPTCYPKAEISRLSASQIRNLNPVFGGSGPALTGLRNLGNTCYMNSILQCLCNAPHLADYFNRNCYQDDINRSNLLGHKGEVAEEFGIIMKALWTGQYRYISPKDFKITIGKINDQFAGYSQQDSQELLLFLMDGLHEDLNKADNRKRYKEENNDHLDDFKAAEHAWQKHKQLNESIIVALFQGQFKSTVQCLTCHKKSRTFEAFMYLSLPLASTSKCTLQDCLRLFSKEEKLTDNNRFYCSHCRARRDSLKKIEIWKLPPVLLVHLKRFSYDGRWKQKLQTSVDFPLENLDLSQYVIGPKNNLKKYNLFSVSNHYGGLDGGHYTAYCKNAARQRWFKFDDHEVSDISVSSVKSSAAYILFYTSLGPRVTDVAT
How it was run: as §1

USP9X = USP9X (UniProt Q93008)
How it was run: as §1

UniProt O00487 = target: UniProt O00487
How it was run: as §1

Measured: log2 ratio of Biotin-Ahx-Ub-VS probe labelling

Chain of USP54 (Q70EL1 whole entry): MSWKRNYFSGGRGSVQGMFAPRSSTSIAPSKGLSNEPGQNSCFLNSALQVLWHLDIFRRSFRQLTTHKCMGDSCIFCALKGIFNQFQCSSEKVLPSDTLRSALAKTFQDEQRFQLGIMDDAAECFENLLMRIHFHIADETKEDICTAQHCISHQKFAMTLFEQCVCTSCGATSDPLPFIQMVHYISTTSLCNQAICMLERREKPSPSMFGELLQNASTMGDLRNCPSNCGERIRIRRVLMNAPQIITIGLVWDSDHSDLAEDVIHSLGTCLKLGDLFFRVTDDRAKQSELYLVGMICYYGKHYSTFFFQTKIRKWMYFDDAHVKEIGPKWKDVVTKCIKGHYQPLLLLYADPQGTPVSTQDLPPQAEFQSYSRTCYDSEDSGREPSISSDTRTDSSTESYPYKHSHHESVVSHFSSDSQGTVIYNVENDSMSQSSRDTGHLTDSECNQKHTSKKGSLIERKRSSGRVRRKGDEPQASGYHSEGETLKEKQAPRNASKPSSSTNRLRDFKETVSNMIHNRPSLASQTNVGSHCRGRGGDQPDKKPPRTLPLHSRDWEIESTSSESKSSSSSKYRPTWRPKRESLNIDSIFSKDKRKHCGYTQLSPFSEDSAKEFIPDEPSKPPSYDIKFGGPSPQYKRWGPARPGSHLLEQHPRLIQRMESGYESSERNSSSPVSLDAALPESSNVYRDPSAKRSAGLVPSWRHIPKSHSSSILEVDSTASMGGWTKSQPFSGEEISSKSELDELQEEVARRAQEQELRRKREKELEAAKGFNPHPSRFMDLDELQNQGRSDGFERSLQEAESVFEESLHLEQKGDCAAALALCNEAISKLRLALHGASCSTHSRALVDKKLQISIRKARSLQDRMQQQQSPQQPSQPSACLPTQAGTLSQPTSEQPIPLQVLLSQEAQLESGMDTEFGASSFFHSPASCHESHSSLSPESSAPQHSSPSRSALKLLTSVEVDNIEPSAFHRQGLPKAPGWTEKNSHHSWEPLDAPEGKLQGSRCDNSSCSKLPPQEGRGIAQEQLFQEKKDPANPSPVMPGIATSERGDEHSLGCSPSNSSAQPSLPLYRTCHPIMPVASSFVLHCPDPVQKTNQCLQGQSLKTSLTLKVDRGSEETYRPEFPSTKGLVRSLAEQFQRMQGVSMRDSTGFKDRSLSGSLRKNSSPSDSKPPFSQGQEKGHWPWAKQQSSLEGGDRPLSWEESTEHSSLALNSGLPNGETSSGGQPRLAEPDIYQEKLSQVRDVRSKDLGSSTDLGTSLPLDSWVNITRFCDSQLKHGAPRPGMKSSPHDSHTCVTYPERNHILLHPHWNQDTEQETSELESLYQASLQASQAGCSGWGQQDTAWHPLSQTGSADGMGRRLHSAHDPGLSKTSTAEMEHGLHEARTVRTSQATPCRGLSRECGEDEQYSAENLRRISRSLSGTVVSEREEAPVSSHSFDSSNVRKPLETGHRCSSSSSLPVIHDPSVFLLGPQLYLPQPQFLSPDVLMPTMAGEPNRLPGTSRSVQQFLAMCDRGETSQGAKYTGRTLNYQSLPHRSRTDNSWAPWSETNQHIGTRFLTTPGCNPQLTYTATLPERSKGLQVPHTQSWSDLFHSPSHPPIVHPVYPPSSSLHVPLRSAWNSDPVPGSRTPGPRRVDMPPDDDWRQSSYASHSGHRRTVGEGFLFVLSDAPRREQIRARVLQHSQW
Chain of UniProt O00487 (O00487 whole entry): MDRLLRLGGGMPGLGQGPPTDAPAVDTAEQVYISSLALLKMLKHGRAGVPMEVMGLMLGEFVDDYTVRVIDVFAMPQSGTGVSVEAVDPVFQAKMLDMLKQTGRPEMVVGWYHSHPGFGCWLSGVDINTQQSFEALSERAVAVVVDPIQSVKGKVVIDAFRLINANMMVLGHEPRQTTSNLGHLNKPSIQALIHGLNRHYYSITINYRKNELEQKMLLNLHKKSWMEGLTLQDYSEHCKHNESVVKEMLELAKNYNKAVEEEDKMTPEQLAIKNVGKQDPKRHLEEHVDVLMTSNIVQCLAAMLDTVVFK
Chain of USP7 (Q93009 whole entry, looked up): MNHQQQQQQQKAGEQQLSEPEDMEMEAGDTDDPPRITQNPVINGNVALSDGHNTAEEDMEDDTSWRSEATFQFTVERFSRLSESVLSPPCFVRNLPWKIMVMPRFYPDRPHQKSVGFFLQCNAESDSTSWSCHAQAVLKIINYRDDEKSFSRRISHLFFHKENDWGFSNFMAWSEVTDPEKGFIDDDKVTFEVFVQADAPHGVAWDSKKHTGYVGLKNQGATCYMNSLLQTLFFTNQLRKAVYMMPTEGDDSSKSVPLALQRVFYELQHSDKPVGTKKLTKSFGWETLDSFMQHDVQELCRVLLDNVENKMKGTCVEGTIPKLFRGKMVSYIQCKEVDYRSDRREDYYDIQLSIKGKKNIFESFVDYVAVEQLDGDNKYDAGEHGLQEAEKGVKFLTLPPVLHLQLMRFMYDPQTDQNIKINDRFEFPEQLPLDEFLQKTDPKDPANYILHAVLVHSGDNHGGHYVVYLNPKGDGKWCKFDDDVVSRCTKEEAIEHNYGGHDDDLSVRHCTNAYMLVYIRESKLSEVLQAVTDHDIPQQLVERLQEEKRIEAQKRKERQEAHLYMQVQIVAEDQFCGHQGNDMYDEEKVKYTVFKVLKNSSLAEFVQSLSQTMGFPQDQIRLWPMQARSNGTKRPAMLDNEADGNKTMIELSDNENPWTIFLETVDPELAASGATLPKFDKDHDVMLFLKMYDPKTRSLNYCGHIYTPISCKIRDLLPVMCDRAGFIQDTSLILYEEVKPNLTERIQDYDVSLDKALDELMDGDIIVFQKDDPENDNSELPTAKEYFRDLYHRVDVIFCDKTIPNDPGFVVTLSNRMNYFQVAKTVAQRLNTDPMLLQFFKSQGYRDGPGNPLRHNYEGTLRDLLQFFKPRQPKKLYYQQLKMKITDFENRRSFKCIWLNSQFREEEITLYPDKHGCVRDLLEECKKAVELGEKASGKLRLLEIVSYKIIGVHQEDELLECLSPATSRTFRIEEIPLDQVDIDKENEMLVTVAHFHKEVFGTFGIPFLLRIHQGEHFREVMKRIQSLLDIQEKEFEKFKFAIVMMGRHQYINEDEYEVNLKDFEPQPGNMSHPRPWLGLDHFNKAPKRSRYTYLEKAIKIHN
Chain of USP46 (P62068 whole entry): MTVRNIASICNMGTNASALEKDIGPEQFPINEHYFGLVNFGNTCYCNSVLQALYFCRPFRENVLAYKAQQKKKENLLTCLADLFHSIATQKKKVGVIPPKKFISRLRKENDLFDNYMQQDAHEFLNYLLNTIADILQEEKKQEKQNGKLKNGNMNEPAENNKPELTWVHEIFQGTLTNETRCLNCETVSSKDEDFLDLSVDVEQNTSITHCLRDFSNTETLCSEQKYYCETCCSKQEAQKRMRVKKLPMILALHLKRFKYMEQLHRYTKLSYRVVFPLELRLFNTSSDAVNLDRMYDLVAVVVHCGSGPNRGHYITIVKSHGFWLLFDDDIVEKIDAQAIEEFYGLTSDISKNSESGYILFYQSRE

O=C(CCl)N1CCCCCC1c1ncon1 (stereo not given)
inactive: USP42 -0.342 | USP46 0.113 | USP47 -0.552 | USP48 -0.467 | USP5 0.214 | USP54 0.731 | USP7 -0.491 | USP8 -0.0227 | USP9X -0.226 | UniProt O00487 -0.0641

From the supplement of paper PMC11732987, “Enantioselective OTUD7B fragment discovery through chemoproteomics screening and high-throughput optimisation” (Communications Chemistry, 2025)
